Experimental data taken from PubChem BioAssay AID1030 (National Center for Advancing Translational Sciences (NCATS), 2008).
Out of some 220,000 compounds screened, about 16,000 (7.3%) were called active. Where a call stands in place of a potency, no number is given. Not shown: some 25% with an inconclusive outcome. The sample holds actives, similar compounds and a random draw of the others, so the mix is not that of the screen. Values without a mark were called inactive. Calls follow the shape of the dose curve; as a rule, active = well fitted inhibition curve with a large enough effect (not every such curve was filed as active); inconclusive = small, poorly fitted or top-dose-only effect, or another doubt; inactive = no such curve, though single readings can be large or run the other way.

The compounds below were run against Aldehyde dehydrogenase 1A1 (Homo sapiens) (UniProt P00352) (assay: qHTS Assay for Inhibitors of Aldehyde Dehydrogenase 1 (ALDH1A1)). Details: Purified ALDH1A1, NADH fluorescence, propionaldehyde substrate; series mostly up to 75.3 µM.
Potency is read from the fitted curve at half-maximal effect.

Sequence of Aldehyde dehydrogenase 1A1 (Homo sapiens) (P00352 whole entry, looked up): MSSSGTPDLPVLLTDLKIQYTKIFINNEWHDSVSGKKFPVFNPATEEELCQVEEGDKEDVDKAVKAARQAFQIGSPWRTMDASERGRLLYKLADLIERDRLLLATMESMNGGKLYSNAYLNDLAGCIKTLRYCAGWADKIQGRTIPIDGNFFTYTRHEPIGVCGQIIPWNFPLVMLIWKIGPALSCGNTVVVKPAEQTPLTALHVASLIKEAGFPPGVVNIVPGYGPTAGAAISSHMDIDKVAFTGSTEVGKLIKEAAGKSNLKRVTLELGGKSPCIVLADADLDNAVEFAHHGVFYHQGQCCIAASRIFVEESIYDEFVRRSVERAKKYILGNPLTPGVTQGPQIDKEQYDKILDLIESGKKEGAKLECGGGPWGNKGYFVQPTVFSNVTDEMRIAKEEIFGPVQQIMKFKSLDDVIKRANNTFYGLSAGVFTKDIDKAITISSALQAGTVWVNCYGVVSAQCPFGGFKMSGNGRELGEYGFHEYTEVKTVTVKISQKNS

Row | SMILES | Potency | activity, negative = inhibition
1 | Cc1ccc(C(=O)N/C(=C/c2cccs2)C(=O)NCC2CCCO2)cc1 (stereo unspecified) | inactive | 
2 | CCCCN(C(=O)/C=C/c1ccco1)c1c(N)n(CC(C)C)c(=O)[nH]c1=O | inactive | 
3 | O=C(CSc1nc2[nH]ncc2c(=O)n1-c1ccccc1)N1CCCc2ccccc21 | inactive | 
4 | COc1ccc(C2/C(=C(/O)c3ccc(OC(C)C)cc3)C(=O)C(=O)N2CCCN2CCOCC2)cc1 (stereo unspecified) | 25.1 µM (active) | 
5 | CCCCCCCCC(=O)NCCOc1ccccc1 | inactive | 
6 | COc1cc(NC(=O)c2cc([N+](=O)[O-])ccc2Br)ccc1NC(=O)c1ccco1 | inactive | 
7 | CS(=O)(=O)N1CCN(C(=O)Cc2ccccc2)CC1 | 8.91 µM (active) | 
8 | S=C(NNC(=S)NC1CC2CCC1C2)NC1CC2C=CC1C2 (stereo unspecified) | 20 µM (active) | 
9 | CCOc1ccc(-n2cnc3c(=O)[nH]c(N)nc32)cc1 | inactive | 
10 | COc1cc(SC)ccc1C(=O)Nc1cc(C)ccn1 | 22.4 µM (active) | 
11 | Cc1ccc2cc(C)c(N3CCC(C)CC3)nc2c1 | inactive | 
12 | O=C(Nc1cccnc1)c1ccc(Cl)cc1[N+](=O)[O-] | inactive | 
13 | C/C(=N\OC(=O)c1ccccc1)c1c(C)nc2cc(C)ccn12 | inactive | 
14 | Cc1cc(C)c(C#N)c(SCC(=O)Nc2ccccc2)n1 | inactive | 
15 | CCc1ccnc(NS(=O)(=O)c2ccc3c(c2)OCCO3)c1 | inactive | 
16 | Cc1ccc(Cn2nnc3c(=O)n(CC(=O)N4CCCCC4)cnc32)cc1 | inactive | 
17 | N#Cc1c(-c2ccc(Cl)cc2)c2c([nH]c1=S)CCCC2 | inactive | 
18 | COc1ccc(CNc2c(CO)cnc3c2cnn3C)cc1 | inactive | 
19 | CC/C(=N\NC(=S)NC(C)C)c1ccc(OC(F)F)cc1 | inactive | 
20 | COc1ccc(NC(=S)NCC2CCN(c3ccc(OC)cc3)C2)cc1 (stereo unspecified) | 35.5 µM (active) | 
21 | Oc1ccccc1CNCc1ccccc1O |  | -6.72% [at 13.5 µM]
22 | CCN1C(=O)/C(=C2\SC(N3CCCCC3)=NC2=O)c2ccccc21 | 10 µM (active) | 
23 | COc1cc(OC)cc(-c2nc(=S)n3ccsc3n2)c1 | inactive | 
24 | N#C/C(=C1/CCCN1)c1ccccn1 | inactive | 
25 | O=S(=O)(NCCc1ccccc1)c1ccccc1 | inactive | 
26 | COc1cccc(OC)c1C(=O)OCC(=O)/C(C#N)=C(\C)N | inactive | 

Row | SMILES | Potency | activity, negative = inhibition
27 | CCCC(O)(CCC)C(=O)NN(C(=O)CCl)c1cccc(C)c1 | 39.8 µM (active) | 
28 | O=C(NCc1cccs1)c1cc(-c2ccccn2)nc2ccc(Br)cc12 | inactive | 
29 | COc1cc(C=O)c(Br)cc1OCC(=O)NCc1ccccc1 | inactive | 
30 | CCOC(=O)N1CC=C2C(C#N)=C(N)C(C#N)(C#N)[C@H](c3cccs3)[C@H]2C1 | 20 µM (active) | 
31 | CCN(CC)S(=O)(=O)c1ccc(N2CCCC2)c(NS(=O)(=O)c2cccs2)c1 | 0.282 µM (active) | 
32 | Cc1ccc(SCCC(=O)NCc2ccccn2)cc1 | inactive | 
33 | CCNC(=O)N1c2ccccc2Sc2ccccc21 | inactive | 
34 | O=C(NCCOc1ccccc1F)Nc1ccc(Br)cc1 | inactive | 
35 | COCc1ccc(C(=O)N2CCc3c([nH]c4ccccc34)C2c2ccccn2)s1 (stereo unspecified) | inactive | 
36 | O=C(c1ccc(C(F)(F)F)cc1)C1CCCN(C(=O)c2csnn2)C1 (stereo unspecified) | inactive | 
37 | O=C(Oc1cccc(O)c1)C1CCCCC1 | inactive | 
38 | CN(Cc1cccc2ncccc12)C(=O)CC1C(=O)NCCN1Cc1ccc(F)cc1 (stereo unspecified) | inactive | 
39 | O=C(Nc1ccccc1)c1cc2ccccc2[nH]1 | inactive | 
40 | Cc1ccc2nc(CC(=O)c3ccc4ccccc4c3)c(=O)[nH]c2c1 |  | 12.1% [at 13.5 µM]
41 | COC(=O)C1=C(C(=O)OC)[C@@H]2N(C)c3ccccc3[C@@]23C[C@@H](C(=O)OC)N(C(=O)c2ccco2)C3=N1 |  | 11.6% [at 13.5 µM]
42 | COc1ccc2nc(Nc3nc(-c4cc5ccccc5oc4=O)cs3)sc2c1 | inactive | 
43 | O=[N+]([O-])c1cc(Cl)cc(/C=N/NC(=S)Nc2cc(S(=O)(=O)N3CCOCC3)ccc2Cl)c1O | 0.178 µM (active) | 
44 | COc1ccc(NC(=O)N2CCCC(c3nc(-c4ccc(F)cc4)no3)C2)cc1 (stereo unspecified) | inactive | 
45 | CCOc1cccc(-n2nnnc2-c2ccc(OC)cc2)c1 | 25.1 µM (active) | 
46 | Cc1ccc(NC(=S)NC(=O)c2ccc(-c3ccccc3)cc2)c(C)c1 | 11.2 µM (active) | 
47 | CC(=O)c1ccc(S(=O)(=O)Nc2ccc(C(=O)NCC(c3ccccc3)N(C)C)cc2)cc1 (stereo unspecified) | 2.82 µM (active) | 
48 | CC(C)=CCC[C@]1(C)[C@@H](CC=C(C)C)C[C@@]2(CC=C(C)C)C(=O)[C@]1(C(=O)C(C)C)C(=O)C(CC=C(C)C)=C2O | inactive | 
49 | O=C(O)Cc1ccc(-c2ccccc2)cc1 | inactive | 
50 | CCOc1cc(N2CCOCC2)c(OCC)cc1NC(=O)C1=NN(c2cccc(C)c2)C(=O)CC1 | inactive | 
51 | Cc1ccc(/C=N/NC(=O)CNC(=O)COc2ccccc2)o1 | inactive | 
52 | CCCCC/C=C\CC1OC1CCCCCCCC(=O)O (stereo unspecified) | inactive | 

Row | SMILES | Potency | activity, negative = inhibition
53 | COC(=O)C1=C(C(=O)OC)[C@@H]2N(Cc3ccccc3)c3ccccc3[C@@]23C[C@@H](C(=O)OC)N(S(=O)(=O)c2ccc(C(F)(F)F)cc2)C3=N1 |  | 3.2% [at 13.5 µM]
54 | O=C(CCC(=O)OCc1ccc(Cl)cc1)Nc1ccccc1 | inactive | 
55 | CCOC(=O)c1ccc[n+](CC(=O)Nc2ccccc2OC(F)F)c1 | inactive | 
56 | CCCOCC(O)CC(CC)C(=O)NNC(=S)Nc1ccccc1 (stereo unspecified) | inactive | 
57 | Cc1ccc(Nc2c(F)c(F)c(F)c(F)c2C(=O)O)c(C)c1 | inactive | 
58 | COc1ccc(C=Nc2cccc3ncccc23)cc1 | 17.8 µM (active) | 
59 | O=C(CSc1nnc(-c2ccco2)n1CC1CCCO1)c1ccccc1 (stereo unspecified) | 25.1 µM (active) | 
60 | Cc1nn(CC(=O)N/N=C/c2ccc(F)cc2)c(C)c1[N+](=O)[O-] | inactive | 
61 | CN(C(=O)CC(NC(=O)c1ccccc1)(c1ccccc1)c1ccccc1)c1ccccc1 | inactive | 
62 | CCOc1ccc(C(=O)NC2CCN(CC(=O)NCc3cccs3)CC2)cc1 | inactive | 
63 | Nc1nnc(SCC(=O)Nc2ccc3nc(SCC(=O)Nc4ccccc4)sc3c2)s1 | inactive | 
64 | CCN(CC)CC(=O)Nc1sc2c(c1C(=O)c1ccccc1C)CCC2 | inactive | 
65 | O=C1CC(N2CCN(c3ccc(F)cc3)CC2)C(=O)N1c1ccccc1 (stereo unspecified) | inactive | 
66 | Cc1nc2cc(NC(=O)NC3CC3)ccc2n1C | inactive | 
67 | NC(N)=NCCCc1cn(CC(=O)N2CCNCC2)nn1 | inactive | 
68 | CC(C)C(C)(C#N)NC(=O)CSc1nc2scc(-c3ccccc3)c2c(=O)[nH]1 (stereo unspecified) | 11.2 µM (active) | 
69 | Cc1noc(C)c1-c1nc(CSc2ccc(Cl)cc2)no1 | inactive | 
70 | CSc1ncccc1C(=O)N1CCCC(CCC(=O)NCc2ccccc2F)C1 (stereo unspecified) | inactive | 
71 | CCOC(=O)N1CCC(=NNC(N)=O)CC1 | inactive | 
72 | Cc1ccc(NCc2n[nH]c(=S)n2-c2ccccc2)cc1Cl | inactive | 
73 | Cn1c(=O)c2c(nc(N3CCCCCC3)n2CC(=O)c2ccc(Br)cc2)n(C)c1=O | inactive | 
74 | Cc1ccc(OCc2n[nH]c(=S)n2-c2ccccc2)cc1 | inactive | 
75 | CCN1C(=O)/C(=C2/Sc3ccccc3N2CCCS(=O)(=O)O)SC1=S | inactive | 
76 | Oc1c(CN2CCN(c3ccc(F)cc3)CC2)cc(Cl)c2cccnc12 | inactive | 
77 | Cc1cccc(C(=O)Nc2ccc3c(c2)C(=O)N(CC(C)C)C3=O)c1 | 2.82 µM (active) | 
78 | Cn1cccc1C(=O)N1CCC[C@@]2(CCN(Cc3nccs3)C2)C1 | inactive | 

Row | SMILES | Potency | activity, negative = inhibition
79 | O=[N+]([O-])c1ccccc1N/N=C1\CCc2ccccc21 | inactive | 
80 | COc1ccc(N2CCN(C(=O)CCSCc3ccccc3F)CC2)cc1 | inactive | 
81 | Cc1c(Cl)cnc(NC(=O)COC(=O)c2ccc(S(=O)(=O)NCc3ccco3)cc2)c1Cl | inactive | 
82 | O=C(Nn1cnnc1)c1ccc([N+](=O)[O-])cc1 | inactive | 
83 | CCC1(C)Cc2c(sc3[nH]c(=S)n(Cc4ccccc4)c(=O)c23)CO1 (stereo unspecified) | inactive | 
84 | O=C(CCC(=O)NNc1nc2ccccc2c2nc(-c3ccccc3)nn12)NCCCN1CCCC1=O | inactive | 
85 | O=C(COc1ccc(/C=N/NS(=O)(=O)c2ccccc2)cc1)NCCc1ccccc1 | 12.6 µM (active) | 
86 | Cc1ccnc(NC(=O)c2ccc(Cl)c([N+](=O)[O-])c2)c1 | inactive | 
87 | O=C(CN1CCCCCC1)NCCN1C(=O)S/C(=C\c2ccccc2Cl)C1=O | inactive | 
88 | O=C(CCc1nnc(CCCCc2ccccc2)o1)NC(c1cccnc1)C(F)(F)F (stereo unspecified) | inactive | 
89 | O=C(NCc1cccnc1)c1cn(-c2ccccc2)nc1-c1cccs1 | 3.98 µM (active) | 
90 | CC1(OC(=O)CCc2ccccc2)C(=O)C=C2C=C(c3ccc(C#N)cc3)N(CCc3ccccn3)C=C2C1=O (stereo unspecified) |  | 10.1% [at 13.5 µM]
91 | O=C(Nc1ccc(Br)c2cccnc12)c1ccc(Cn2cc([N+](=O)[O-])cn2)o1 | inactive | 
92 | CCOCC(=O)Nc1cc(OC)c(Cl)cc1OC | inactive | 
93 | C=CCn1c(=N)n(CC(O)COc2ccc(OC)cc2)c2ccccc21 (stereo unspecified) | inactive | 
94 | O=C(Nc1cc(S(=O)(=O)N2CCOCC2)ccc1Cl)c1cc(=O)c2ccccc2o1 | inactive | 
95 | CCCc1nc2c([nH]1)C(c1cccnc1)C(C#N)=C(N)O2 (stereo unspecified) | 7.94 µM (active) | 
96 | O=C(Nc1nc(-c2cccnc2)cs1)c1ccccc1F | inactive | 
97 | COc1ccc(C(=O)Nc2c(N)nc(SCC(=O)N3CCC(C)CC3)[nH]c2=O)cc1OC | inactive | 
98 | COCCN(CCOC)S(=O)(=O)c1ccc(/C(O)=C(\C#N)c2nc3ccccc3[nH]2)cc1 | inactive | 
99 | Oc1ccc(-c2nncn2-c2ccccc2)cc1 | inactive | 
100 | CCCCCCSc1nsc(N)n1 | inactive | 
101 | CCOc1ccc(CN(Cc2ccco2)C(c2cccs2)c2nnnn2C(C)(C)C)cc1 (stereo unspecified) | inactive | 
